Test results taken from PubChem BioAssay (NCATS).
Results filed as inconclusive are left out. Entries that show only a call come without a potency. Active and inactive are the calls of the source. Calls follow the shape of the dose curve; as a rule, active = well fitted inhibition curve with a large enough effect; inconclusive = small, poorly fitted or top-dose-only effect; inactive = flat fitted curve, though single readings scatter. Where a SMILES comes first, the peptide text is derived from it. The star is where a group is joined. PhAc = O=C(Cc1ccccc1)*

Test: P-glycoprotein substrates identified in KB-8-5-11 adenocarcinoma cell line, qHTS therapeutic library screen (AID 1346987); also: nearly all actives have a fitted effect of over 65% in size
Conditions: KB-8-5-11 (P-gp overexpressing) viability, CellTiter-Glo, 72 h; series mostly up to 44.5 µM
Procedure, shortened: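 Luminescence from CellTiter-Glo, read 5 min after addition, quantified survival of KB-8-5-11 (P-gp-overexpressing) cells exposed to compounds for 72 h. AC50 was derived from concentration-response curves.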

| Compound | Potency | outcome | activity change, negative = cytotoxicity |
| --- | --- | --- | --- |
| Cc1ccccc1-c1cc(N2CCN(C)CC2)ncc1N(C)C(=O)C(C)(C)c1cc(C(F)(F)F)cc(C(F)(F)F)c1 | inactive |  |  |
| C=C(COC(=O)CC(C)C)C1Cc2cc(C(C)=O)ccc2O1 (stereo not drawn) | inactive |  |  |
| CC(=O)O[C@@H]1[C@H](O[C@@H]2OC[C@](O)(CO)[C@H]2O)[C@@H](O[C@@H]2O[C@@H](C)[C@H](O)[C@@H](O[C@@H]3O[C@H](CO)[C@@H](O)[C@H](O)[C@H]3O)[C@H]2O)[C@H](OC(=O)[C@]23CCC(C)(C)C[C@H]2C2=CCC4[C@@]5(C)C[C@H](O)[C@H](O[C@@H]6O[C@H](C(=O)O)[C@@H](O)[C@H](O)[C@H]6O)[C@@](C)(C(=O)O)C5CC[C@@]4(C)[C@]2(C)CC3)O[C@@H]1C (stereo partly drawn) |  | inactive [at 9.29 µM] |  |
| CCCC(C(=O)O)c1c(C)nc2ccc(Cl)cc2c1-c1ccccc1 (stereo not drawn) | inactive |  |  |
| CC1=C2C(=O)C=C(CO[C@@H]3O[C@H](CO)[C@@H](O)[C@H](O)[C@H]3O)[C@@H]2[C@H]2OC(=O)[C@H](C)[C@@H]2[C@@H](O)C1 | inactive |  |  |
| COC(=O)C1=CO[C@@H](O[C@@H]2O[C@H](CO)[C@@H](O)[C@H](O)[C@H]2O)[C@H]2[C@@H]1C=C[C@]21C=C([C@H](C)OC(=O)/C=C/c2ccc(O[C@@H]3O[C@H](CO)[C@@H](O)[C@H](O)[C@H]3O)cc2)C(=O)O1 | inactive |  |  |
| COC(=O)C1=CO[C@@H](O[C@@H]2O[C@H](CO)[C@@H](O)[C@H](O)[C@H]2O)[C@@H]2[C@@H](C(=O)O)CC[C@H]12 | inactive |  |  |
| Cc1cn2cc(CC(=O)N3CCC4(CC3)CN(Cc3ccc(-n5nccn5)cc3Cl)C4)nc2s1 | inactive |  |  |
| O=C(C[C@@H]1C(C(=O)O)=CO[C@@H](O[C@@H]2O[C@H](CO)[C@@H](O)[C@H](O)[C@H]2O)/C1=C\CO)OCCc1ccc(O)c(O)c1 | inactive |  |  |
| CC1(C)CC[C@]2(C(=O)O[C@@H]3O[C@H](CO)[C@@H](O)[C@H](O)[C@H]3O)[C@H](O)C[C@]3(C)C(=CCC4[C@@]5(C)CC[C@H](O[C@@H]6OC[C@@H](O)[C@H](O)[C@H]6O)[C@@](C)(C(=O)O)C5CC[C@]43C)[C@@H]2C1 (stereo partly drawn) | inactive |  |  |
| C/C=C(/C)C(=O)OC1C(OC(C)=O)C23C(O)OC4(CCC5C6(C)CCC(OC7OC(C(=O)O)C(O)C(OC8OC(CO)C(O)C(O)C8OC8OC(C)C(O)C(O)C8OC8OCC(O)C(O)C8O)C7OC7OC(CO)C(O)C(O)C7O)C(C)(C)C6CCC5(C)C4(C)CC2OC(C)=O)C3CC1(C)C (stereo not drawn) |  | inactive [at 9.29 µM] |  |
| COc1cc(C(CO)CO[C@@H]2O[C@H](CO)[C@@H](O)[C@H](O)[C@H]2O)ccc1O (stereo partly drawn) | inactive |  |  |
| CC1=C2CC(O)(C(C)(C)O)C(O[C@@H]3O[C@H](CO)[C@@H](O)[C@H](O)[C@H]3O)CC(C)C2CC1=O (stereo partly drawn) | inactive |  |  |
| C/C=C(\C)C1C(C)=CC2CCC(OS(=O)(=O)O)C(C)C2C1/C=C/C=C/C(=O)O (stereo not drawn) | inactive |  |  |
| C[C@@H]1C(=O)O[C@H](C)[C@H]1C[C@@H](O)[C@](C)(O)[C@H]1CC[C@@]2(O)C3=CC(=O)[C@@H]4C[C@@H](O)[C@@H](O)C[C@]4(C)C3CC[C@]12C (stereo partly drawn) | inactive |  |  |
| CC(=O)OC1C(O)/C(C)=C\C2C(OC(=O)c3ccccc3)C(C)CC2(OC(C)=O)C(OC(C)=O)C(C)/C=C/C(C)(C)C1OC(C)=O (stereo not drawn) | inactive |  |  |
| CCOC(=O)CNC(=O)[C@@H]1CCCN1C(=O)Cc1ccccc1 (PhAc-Pro-Gly-OEt) | inactive |  |  |
| COc1ccc(NC(=O)c2ccc(-c3ccc(C(N)=O)cc3C)cc2)cc1N1CCN(C)CC1 | inactive |  |  |
| COC1CC(O[C@H]2CC[C@@]3(C)C(=CC[C@]4(O)C3[C@H](O)[C@@H](O)[C@]3(C)[C@@H]([C@H](C)O)CC[C@@]34O)C2)OC(C)C1OC1CC(OC)C(OC2CC(OC)C(OC3OC(C)C(OC4OC(CO)C(O)C(O)C4O)C(OC)C3O)C(C)O2)C(C)O1 (stereo partly drawn) |  |  | 0.732% [at 9.29 µM] (inactive) |

| Compound | Potency | outcome | activity change, negative = cytotoxicity |
| --- | --- | --- | --- |
| C=C[C@H]1[C@H](O[C@@H]2O[C@H](CO)[C@@H](O)[C@H](OC(=O)/C=C/c3ccc(O)c(OC)c3)[C@H]2O)OC=C2C(=O)OCC[C@]21O | inactive |  |  |
| CC1=CC(=O)CC(C)(C)C1/C=C/C(C)OC1OC(COC2OCC(O)C(O)C2O)C(O)C(O)C1O (stereo not drawn) | inactive |  |  |
| C[C@@H]1[C@H]2[C@H](O[C@@H]3O[C@H](CO)[C@@H](O)[C@H](O)[C@H]3O)OC=C(C(=O)O)[C@H]2C[C@@H]1OC(=O)/C=C/c1ccc(O)cc1 | inactive |  |  |
| O=C(Cc1ccccc1)OC[C@H]1O[C@H](O[C@H]2O[C@H](CO)[C@@H](O)[C@H](O)[C@H]2O)[C@H](O)[C@@H](O)[C@@H]1O | inactive |  |  |
| CCCCOc1nc(N)c2c(n1)N(Cc1cccc(CN3CCCC3)c1)CC(=O)N2 | inactive |  |  |
| CC1(C)CCC[C@]2(C)C1CC=C(CO)[C@H]2CC/C(=C/CO)CO (stereo partly drawn) | inactive |  |  |
| COC(=O)[C@@H](NC(=O)[C@H](CC(C)C)NC(=O)N(Cc1ccccc1)C[C@@H](O)[C@H](Cc1ccccc1)NC(=O)OC(C)(C)C)C(C)C |  |  | -2.72% [at 9.29 µM] (inactive) |
| CC1=CC23[C@H](C=C(C(=O)O)[C@@H]2COC(=O)[C@]3(O)CO)[C@@H]1C (stereo partly drawn) | inactive |  |  |
| CC(=O)NC(Cc1ccccc1)C(=O)NC(C(=O)O)C(C)C (stereo not drawn) (Ac-Phe-Val-OH; configuration not given here) | inactive |  |  |
| CNc1nc(Nc2cn(C(C)(C)C#N)nc2C)ncc1C(F)(F)F | inactive |  |  |
| C/C=C/C=C/C(O)=C1/C(=O)[C@]2(C)C3/C(=C(O)/C=C/C=C/C)C(=O)C4(C)C1[C@]1(C)O[C@@]4(O)[C@@]3(C)O[C@@]12O | inactive |  |  |
| COc1ccc(-n2c(=O)[nH]c3cc(C(=O)NCc4ccc(Cl)cc4)sc3c2=O)nc1OC | inactive |  |  |
| CC(C)c1cc2c(c(O)c1O)[C@@]13CCCC(C)(C)C1[C@@H](O)[C@@H]2OC3=O (stereo partly drawn) | inactive |  |  |
| C/C(=C\CCC(C)C1CC(O)C2(C)C3CCC4C(C)(C)C(OC5OCC(O)C(O)C5O)CCC45CC35CC(O)C12C)C(=O)O (stereo not drawn) | inactive |  |  |
| O=C(O)c1cccc(C(=O)CCC2OC(n3cnc4c(=O)[nH]cnc43)C(O)C2O)c1 (stereo not drawn) | inactive |  |  |
| CCC(C)C(=O)OC[C@H]1O[C@H](O[C@H]2O[C@H](CO)[C@@H](O)[C@H](O)[C@H]2O)[C@H](O)[C@@H](O)[C@@H]1O (stereo partly drawn) | inactive |  |  |
| C/C(=C\CCC(C)(C)O)CCO[C@@H]1O[C@H](CO[C@@H]2O[C@@H](C)[C@H](O)[C@@H](O)[C@H]2O)[C@@H](O)[C@H](O)[C@H]1O | inactive |  |  |
| C=C(C(=O)O)C1CC(OC(=O)CC(C)CC)C2(C)CCCC(=C)C2C1 (stereo not drawn) | inactive |  |  |
| CC1=C2C[C@H]3OC(=O)[C@H](O)[C@@]4(O)[C@@H](C)[C@@H](O)[C@H](O)C([C@@]2(C)[C@H](O)[C@@H](O)C1)[C@@]34C (stereo partly drawn) | inactive |  |  |
